RORgamma inh = ROR gamma (mouse) transcription inhibition. Drosophila S2 Gal4-RORgamma UAS-luciferase reporter, 20 h. Potency, µM (titrated, usually from 53.6 µM), inactives show at the top dose activity change, negative = inhibition, usual class: inhibitors. 5.4% of 310,000 active; further: potency means the concentration at half of the fitted maximal effect; nearly all actives have a fitted effect of over 60% in size
Target sequence (P51450 whole entry, looked up, the tested form may be a part): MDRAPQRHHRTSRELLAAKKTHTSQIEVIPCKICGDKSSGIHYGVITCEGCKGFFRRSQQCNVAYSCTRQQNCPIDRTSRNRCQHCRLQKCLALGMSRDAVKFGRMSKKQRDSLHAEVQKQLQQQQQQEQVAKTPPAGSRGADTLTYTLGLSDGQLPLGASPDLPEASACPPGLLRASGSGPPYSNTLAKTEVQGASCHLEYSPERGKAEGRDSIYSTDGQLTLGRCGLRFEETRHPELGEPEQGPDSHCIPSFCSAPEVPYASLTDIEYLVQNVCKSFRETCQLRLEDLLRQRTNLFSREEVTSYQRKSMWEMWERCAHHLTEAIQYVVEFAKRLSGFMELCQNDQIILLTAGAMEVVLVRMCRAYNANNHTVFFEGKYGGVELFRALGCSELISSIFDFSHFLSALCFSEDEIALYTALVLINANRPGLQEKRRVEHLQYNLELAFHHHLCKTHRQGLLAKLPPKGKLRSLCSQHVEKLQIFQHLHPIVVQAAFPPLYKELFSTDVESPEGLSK
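Stably transfected Drosophila Schneider cells are the test system, with ROR gamma fused to Gal4 and luciferase under UAS control; luminescence is read after 20 hr of 700 uM copper sulfate induction at ambient temperature.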
ELG1 repair inh = ELG1-dependent DNA repair inhibition | HEK293T ELG1-luciferase reporter, luminescence, 16 h; DNA damage induced by 5-fluorouridine | Potency, µM (titrated, usually from 46.1 µM), for the others: top-dose activity change, negative = inhibition, usual class: inhibitors | 2.3% of 330,000 active | AID 504467; further: potency means the concentration at half of the fitted maximal effect; nearly all actives have a fitted effect of over 55% in size
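Step one: seed 2,000 cells per well. Step two: pin-transfer compound or DMSO alongside 5-fluorouridine. Step three: incubate 16 hr, 37 °C, 5% CO2. Step four: add ONE-Glo, wait 30 min, read luminescence.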
TDP1 cell noCPT = qHTS for Inhibitors of human tyrosyl-DNA phosphodiesterase 1 (TDP1): qHTS in cells in absence of CPT. AID 686978, 2013. 15% of 420,000 active. Potency, µM (highest dose often 46.2 µM), for the others: at the top dose activity change, negative = growth inhibition, actives largely listed as inhibitors. DT40 Tdp1-/- hTDP1 cells, no CPT, ATP luminescence, 48 h; further: potency means the concentration at half of the fitted maximal effect; nearly all actives have a fitted effect of over 55% in size
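Chicken DT40 Tdp1-/- cells stably complemented with human TDP1 were seeded at 400 cells/well with DMSO in place of 20 nM camptothecin. After compound pinning, cells grew at least 48 hr at 37 °C; viability read by CellTiter-Glo luminescence.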
Gal4-VP16 FLuc = Gal4-VP16 reporter inhibition counter-screen | AID 2546 | 3.5% of 310,000 active | Potency, µM (highest dose often 53.6 µM), inactives show at the top dose activity, negative = inhibition, most hits filed as inhibitors | Drosophila S2 Gal4-VP16 UAS-luciferase, luminescence, 20 h;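 further: Gal4-VP16 expression switched on by copper sulfate through the metallothionein promoter; potency means the concentration at half of the fitted maximal effect; nearly all actives have a fitted effect of over 50% in size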
TDP1 cell CPT = DT40-hTDP1 cell growth loss with CPT. chicken DT40 Tdp1-/-;hTDP1 cells + 20 nM CPT, ATP luminescence, 48 h. Potency, µM (highest dose often 46.2 µM), without a hit: at the top dose activity change, negative = growth inhibition, hits mostly inhibitors. 12% of 420,000 active. AID 686979; further: potency means the concentration at half of the fitted maximal effect; nearly all actives have a fitted effect of over 55% in size
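Cell growth measured by CellTiter-Glo luminescence after a minimum 48 h, 37 C compound exposure with 20 nM CPT in Tdp1-knockout DT40 cells stably expressing hTDP1, seeded 400/well; qHTS titration format.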
IL1B secr inh = inflammasome signaling inhibition, IL-1 beta readout. THP-1 LPS/ATP IL-1B secretion, AlphaLISA, 16 h; active compounds read low. activity change, % at 57.5 µM. AID 743279. 4.7% of 360,000 active; in the data active means activity change below about -50%; inconclusive means mostly about -30% to -49%
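Secreted IL-1B measured by AlphaLISA bead assay after 16 h compound exposure of THP-1 cells; compounds (final up to 57.5 uM) added 1 h before LPS (250 ng/mL) and ATP (1.25 mM) stimulation; lower signal means less secretion.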
Numbers without * were called inactive; i = inactive; ? = inconclusive; . = no result shown; ! = a repeat was not active; [ ] = remark or other dose. Rows were chosen to be rich in hits. Some 21% of all compounds tested hit in one or more screens of this group. Unless noted, the call rests on the fitted dose curve; in most records, active means well fitted curve in the direction sought with a large enough effect; inconclusive means small, poorly fitted or top-dose-only effect, or another doubt; inactive means no such curve, though single readings can be large; an effect the other way counts as inactive or inconclusive. On the % scale 0 is the no-effect control and ±100 the full control effect.

SMILES	RORgamma inh	ELG1 repair inh	TDP1 cell noCPT	Gal4-VP16 FLuc	TDP1 cell CPT	IL1B secr inh
Cn1c(=O)n(C)c2cc(N3CCOCC3)c(NC(=O)c3c(F)cccc3F)cc21	.	.	-28%	.	?	.
CC1CCc2c(C(=O)Nc3cccc(-c4nn[nH]n4)c3)csc2C1 (stereo unspecified)	-1%	?	6%	10%	3%	0
O=C(N=Nc1c(O)[nH]c2ccc(Br)cc12)c1ccco1	.	.	?	.	1%	-13
CCOc1ccc(OCC)c(S(=O)(=O)N2CCCCC2C)c1 (stereo unspecified)	-21%	-18%	?	-2%	23µM*	7
COc1ccc(/C=C/C(=O)Nc2cccc(F)c2)cc1S(=O)(=O)N1CCOCC1	21%	21µM*	?	-21%	?	?
O=C(Nc1nc2ccccc2[nH]1)NC1CCCCC1	11µM*	?	2%	?	?	-14
COc1ccc(NC(=O)C2CCC(CNS(=O)(=O)c3csc(C(N)=O)c3)CC2)cc1 (stereo unspecified)	.	.	-15%	.	?	.
Cc1ccc(C2=NN(C(=O)c3ccccc3F)C(c3ccccc3F)C2)cc1 (stereo unspecified)	-18%	?	21µM*	-5%	21µM*	-16
Cc1ccccc1OCCN1C(=O)c2ccccc2C1=O	13%	?	-4%	0%	-13%	27
CC(C)c1c(C(=O)N(C)C2CCN(C)CC2)cnn1-c1nccc(-c2ccco2)n1	.	.	-10%	.	10%	.
C/C(=N\NC(=O)c1ccc(O)cc1)c1ccc(N2CCOCC2)cc1	1.8µM*	21%	-1%	?	1%	8
Clc1ccccc1/C=C/c1nc(-c2ccccn2)no1	2.5µM*	?	-23%	?	17%	-13
Cc1cccc(C)c1NC(=S)N(Cc1ccccc1)Cc1cccs1	7.1µM*	?	?	-14%[10 µM]	?	?
O=C(N/N=C/c1cccc([N+](=O)[O-])c1)c1ccc(COc2ccccc2-c2ccccc2)cc1	0%	-20%	23µM*	-3%	21µM*	i
Nc1ccc(C(=O)N/N=C/c2cn(Cc3ccccc3F)c3ccccc23)cc1	14µM*	0%	?	?	?	-67*
Nc1c(NCc2ccccc2)c(=O)[nH]c(=O)n1Cc1ccccc1	-3%	11%	18µM*	2%	?	-15
O=C(NCC1CCCO1)c1ccc(Cl)c(NS(=O)(=O)c2ccc(F)cc2)c1 (stereo unspecified)	.	.	-14%	.	-20%	16
CC(C)c1ccc(OCC(=O)Nc2c3c(nn2C(C)(C)C)CS(=O)(=O)C3)cc1	.	?	?	.	12µM*	-12
N#Cc1ccc(-c2ccc(OCC(O)Cn3nnc4ccccc43)cc2)cc1 (stereo unspecified)	-29%	-11%	?	?	?	-59*
O=C(O)c1ccc(N=Cc2c(O)ccc3oc4c(c23)CCCC4)cc1	-41%	?	?	-3%	16µM*	70
O=C(Cn1cnc2c(nnn2Cc2ccccc2)c1=O)N1CCN(c2ccccc2)CC1	53%	-17%	23µM*	-10%	?	-18
CC(C)CC(NC(=O)C(CC(C)C)NC(=O)C(Cc1ccc(OCc2ccccc2)cc1)NC(=O)OC(C)(C)C)C(N)=O (stereo unspecified)	-4%	6%	?	2%	?	-9
O=C(O)c1ccc(-n2nc(-c3ccccc3O)nc2-c2ccccc2O)cc1	.	.	21µM*	.	?	.
CCc1ccc(NC(=O)C2CCN(S(=O)(=O)c3c(C)noc3C)CC2)cc1	12%	-17%	18µM*!	5%	?	1
O=C(NCc1ccco1)C1CCN(C(=O)c2ccc(Cl)cc2)CC1	.	4%	-26%	.	-11%	-7
SMILES	RORgamma inh	ELG1 repair inh	TDP1 cell noCPT	Gal4-VP16 FLuc	TDP1 cell CPT	IL1B secr inh
Cc1ccc(/C=C/c2onc(C)c2S(=O)(=O)N2CCC(C(=O)Nc3ccc(Br)c(C)c3)CC2)cc1	.	.	-23%	.	-26%	.
O=C1CCC(=O)N1N1C(=O)C2C3c4ccccc4C(c4ccccc43)C2C1=O (stereo unspecified)	-1%	1%	0%	3%	13%	2
CC(=O)NC(=S)Nc1ccccc1N1CCN(C(=O)c2ccccc2)CC1	6.3µM*	?	?	5µM*	-21%	26
Cc1cccc(/C=N/n2c(-c3ccccc3)n[nH]c2=S)c1O	-38%	0%	9%	?	-6%	18
Cc1cc(C)c(NC(=O)Cn2c(=O)nc(-c3ccccc3)c3cc(Cl)ccc32)c(C)c1	.	.	?	.	5%	.
COc1ccc(NC(=O)CC2NCCNC2=O)c(OC)c1 (stereo unspecified)	.	.	-15%	.	1%	.
CCCN(CCC)S(=O)(=O)c1cc(Br)cc2c1N(C(=O)CC)CC2	?	?	10µM*	?	9.2µM*	-10
C=CC(=O)Nc1sc2c(c1C(N)=O)CCCC2	.	?	?	.	15µM*	-109*
Nc1nonc1-n1nnc(C(=O)N/N=C/c2ccco2)c1CSc1ccc(Cl)cc1	.	.	?	.	?	26
C[C@@H](Cc1cccc(C(F)(F)F)c1)NCCOC(=O)c1ccccc1	-5%[16.9 µM]	.	.	5%[17 µM]	.	.
Cc1cc(C)c(C)c(S(=O)(=O)N2CCC(C(=O)N3CC(C)CC(C)C3)CC2)c1C (stereo unspecified)	.	?	26µM*	.	18µM*	-75*
COc1ccc(N(C)S(=O)(=O)c2cccc(C(=O)Nc3nc(C)cs3)c2)cc1	.	?	-54%	.	-57%	0
CC(C)C(c1nnnn1Cc1cccs1)N1CCN(C(=O)c2ccco2)CC1 (stereo unspecified)	-6%	6.5µM*	-6%	-3%	9%	-2
CCCC[C@H](CC)CN=C(N)NC(N)=NCCCCCCN=C(N)NC(N)=NC[C@@H](CC)CCCC	?	.	.	-24%[17 µM]	.	.
C=C1CCN(C(CC(C)C)C(=O)NCCCc2ccccc2)S(=O)(=O)c2ccccc21 (stereo unspecified)	?	.	.	-14%	.	.
CC[C@@]1(C(=O)OC)N[C@H](CN(C)S(=O)(=O)c2ccccc2)[C@@H]2C(=O)N(C)C(=O)[C@@H]21	.	2%	-10%	.	-1%	4
O=C(NCCCN1CCOCC1)c1ccc2c(=O)n(Cc3ccc(Cl)cc3)c(=S)[nH]c2c1	11µM*	3%	-25%	?	?	-20
CCCN(CCC)CCNC(=O)Cn1ncc2c([nH]c3ccc(C)cc32)c1=O	.	.	-8%	.	-5%	.
